Experiment [1] can be described thus: sensitizers of A549 cells to miR-34 induction, primary screen, imaging, A549 dox-inducible miR-34, nuclei and caspase counts (AID 1347080;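 active means compounds whose cell count with miR-34 switched on is under 0.7 times the count with it off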). Conditions: A549 miR-34 inducible, Hoechst nuclei count, 48 h.
Experiment [2] in a line: survival rescue of mitochondrial mutant cells in low glucose, primary screen, MELAS cybrids, Rieske KO mouse fibroblasts, CellTiter-Glo (AID 1508586;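 active means mean z-score across replicates of 1.96 or higher in either the MELAS or the Rieske mutant cell line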;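 further: z relative to plate mean and SD of compound and empty wells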). In general terms: In ATP-based viability assays light output follows the ATP content of the culture.
The nature of experiment [3]: ovarian cancer cell viability with rucaparib, profiling panel, oncology-focused library, rucaparib conditional (AID 1508598). The following applies: patient-derived ovarian cancer cells, CellTiter-Glo viability, 144 h, stronger effect = lower value.
Setting [4] is: stronger effect = lower value, cell number ratio, induced over uninduced.
The mark [5] stands for this setting: measured here: relative caspase fold change +Dox/-Dox.
Where [6] appears, read: measured here: total cells with miR-34 induction, stronger effect = lower value.
The mark [7] stands for this setting: measured here: total cells without miR-34 induction.
Setting [8] is: MELAS cybrid survival, CellTiter-Glo 48 h, stronger effect = higher value.
Setting [9] is: Rieske KO mouse fibroblast survival, CellTiter-Glo 72 h.

This note sets out measurements from PubChem BioAssay.

Activity calls are given as the source filed them.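 How the source made its calls, unless noted: active means normalized viability below 100% at a tested concentration; inactive means the rest.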

As to `CCOC(=O)c1ccc(NC2CCCCC2)c(N)c1`, the fold change in experiment [1] (setting [4]) was 0.937 (inactive); in experiment [1] (setting [5]), 0.358. Besides, the cell count in experiment [1] (setting [6]) turned out to be 7670; in experiment [1] (setting [7]), 8180. Further, the z-score was -0.371 (inactive) in experiment [2] (setting [8]) and 0.61 in experiment [2] (setting [9]).
As for `O=C(OC1C[N+]2(CCCOc3ccccc3)CCC1CC2)C(O)(c1cccs1)c1cccs1` (configuration not stated), the fold change in experiment [1] (setting [4]) was 0.946 (inactive); in experiment [1] (setting [5]) it was 1.31. Moreover, the cell count in experiment [1] (setting [6]) is 8940; in experiment [1] (setting [7]), 9450. The z-score in experiment [2] (setting [8]) is -0.202 (inactive); in experiment [2] (setting [9]), -0.179.
As for `Cc1ccc(C(=O)NCCCCCC(=O)Nc2ccccc2N)cc1`, the values for the fold change in experiment [1] (setting [4]) and in experiment [1] (setting [5]) were 0.986 (inactive) and 0.44, respectively. In addition, the cell count was found to be 4890 in experiment [1] (setting [6]) and 4960 in experiment [1] (setting [7]). Also, the z-score in experiment [2] (setting [8]) is -0.614 (inactive); in experiment [2] (setting [9]), -2.
For the compound `C1=CCOCc2cc(ccc2OCCN2CCCC2)Nc2nccc(n2)-c2cccc(c2)COC1`, the fold change in experiment [1] (setting [4]) is 0.848 (inactive); in experiment [1] (setting [5]), 0.685. In addition, the cell count in experiment [1] (setting [6]) was 776; in experiment [1] (setting [7]), 915. Also, the z-score was 3.58 (active) in experiment [2] (setting [8]) and -5.03 in experiment [2] (setting [9]).
For orientation: viability means a read-out of living cells in per cent, often relative to untreated cells. `C=CS(=O)(=O)NC1CCN(C(=O)CNc2cc(I)c(Cl)cc2OC)CC1`: the fold change in experiment [1] (setting [4]) is 1.09 (inactive); in experiment [1] (setting [5]), 0.391. Also, the cell count in experiment [1] (setting [6]) is 4400; in experiment [1] (setting [7]), 4020. Further, the z-score in experiment [2] (setting [8]) is 0.491 (inactive); in experiment [2] (setting [9]) it was 1.48. The viability was 129% (inactive) in experiment [3] (at 0.000305 µM, OCI-C5x cells, with rucaparib 10 µM, 100% = cells with rucaparib alone); 112% (inactive) in experiment [3] (at 0.000305 µM, OCI-C5x cells, without rucaparib); 97.3% (active) in experiment [3] (at 0.000305 µM, OCI-P5x cells, with rucaparib 20 µM, 100% = cells with rucaparib alone); 100% (inactive) in experiment [3] (at 0.000305 µM, OCI-P5x cells, without rucaparib); 117% (inactive) in experiment [3] (at 0.00122 µM, OCI-C5x cells, with rucaparib 10 µM, 100% = cells with rucaparib alone); 106% (inactive) in experiment [3] (at 0.00122 µM, OCI-C5x cells, without rucaparib). In addition, the viability is 108% (inactive) in experiment [3] (at 0.00122 µM, OCI-P5x cells, with rucaparib 20 µM, 100% = cells with rucaparib alone); 101% (inactive) in experiment [3] (at 0.00122 µM, OCI-P5x cells, without rucaparib); 110% (inactive) in experiment [3] (at 0.00488 µM, OCI-C5x cells, with rucaparib 10 µM, 100% = cells with rucaparib alone); 116% (inactive) in experiment [3] (at 0.00488 µM, OCI-C5x cells, without rucaparib); 103% (inactive) in experiment [3] (at 0.00488 µM, OCI-P5x cells, with rucaparib 20 µM, 100% = cells with rucaparib alone); 102% (inactive) in experiment [3] (at 0.00488 µM, OCI-P5x cells, without rucaparib). Besides, the viability in experiment [3] (at 0.0195 µM, OCI-C5x cells, with rucaparib 10 µM, 100% = cells with rucaparib alone) is 117% (inactive); in experiment [3] (at 0.0195 µM, OCI-C5x cells, without rucaparib), 102% (inactive); in experiment [3] (at 0.0195 µM, OCI-P5x cells, with rucaparib 20 µM, 100% = cells with rucaparib alone), 101% (inactive); in experiment [3] (at 0.0195 µM, OCI-P5x cells, without rucaparib) it was 96.9% (active); in experiment [3] (at 0.0781 µM, OCI-C5x cells, with rucaparib 10 µM, 100% = cells with rucaparib alone), 121% (inactive); in experiment [3] (at 0.0781 µM, OCI-C5x cells, without rucaparib) it was 107% (inactive). Also, the viability in experiment [3] (at 0.0781 µM, OCI-P5x cells, with rucaparib 20 µM, 100% = cells with rucaparib alone) was 107% (inactive); in experiment [3] (at 0.0781 µM, OCI-P5x cells, without rucaparib) it was 90.5% (active); in experiment [3] (at 0.313 µM, OCI-C5x cells, with rucaparib 10 µM, 100% = cells with rucaparib alone), 119% (inactive); in experiment [3] (at 0.313 µM, OCI-C5x cells, without rucaparib) it was 93.3% (active); in experiment [3] (at 0.313 µM, OCI-P5x cells, with rucaparib 20 µM, 100% = cells with rucaparib alone) it was 93.4% (active); in experiment [3] (at 0.313 µM, OCI-P5x cells, without rucaparib), 95.6% (active). Moreover, the viability is 111% (inactive) in experiment [3] (at 1.25 µM, OCI-C5x cells, with rucaparib 10 µM, 100% = cells with rucaparib alone); 106% (inactive) in experiment [3] (at 1.25 µM, OCI-C5x cells, without rucaparib); 96.2% (active) in experiment [3] (at 1.25 µM, OCI-P5x cells, with rucaparib 20 µM, 100% = cells with rucaparib alone); 84.8% (active) in experiment [3] (at 1.25 µM, OCI-P5x cells, without rucaparib); 117% (inactive) in experiment [3] (at 5 µM, OCI-C5x cells, with rucaparib 10 µM, 100% = cells with rucaparib alone); 105% (inactive) in experiment [3] (at 5 µM, OCI-C5x cells, without rucaparib). In addition, the viability in experiment [3] (at 5 µM, OCI-P5x cells, with rucaparib 20 µM, 100% = cells with rucaparib alone) is 90.8% (active); in experiment [3] (at 5 µM, OCI-P5x cells, without rucaparib), 86% (active).
